Data as given in the antibiotic and cytotoxicity screens of Wong et al. (2023).
Out of some 39,000 compounds screened, about 500 (1.3%) were called active. What follows is part of a selection rich in actives, with near analogues and random picks from the rest.

These compounds were tested on S. aureus RN4220 (assay: growth inhibition call (relative growth <= 0.2)). Conditions: 50 µM.

Row | SMILES | growth inhibition call
1 | COCCOC(=O)N1C(=O)[C@@]2(c3cc(C#CCC(C(=O)OC)C(=O)OC)ccc31)[C@H](C(=O)N1CCCCCCC1)[C@H]1C(=O)O[C@H](c3ccccc3)[C@H](c3ccccc3)N1[C@@H]2c1ccc(OCCO)cc1 | inactive
2 | Cc1noc(C)c1NC(=O)N(C)C[C@@H]1OCCCC[C@H](C)Oc2ccc(NC(=O)Nc3ccccc3)cc2C(=O)N([C@@H](C)CO)C[C@@H]1C | inactive
3 | COC(=O)c1ccc2c(c1)no[n+]2[O-] | inactive
4 | CN1CCN(C(=O)C[C@@H]2CC[C@H]3[C@@H](COC[C@H](O)CN3C(=O)Nc3cc(Cl)cc(Cl)c3)O2)CC1 | inactive
5 | CCOC(=O)CC1=NNC(=N)SC1 | inactive
6 | C[C@@H]1CN([C@H](C)CO)C(=O)c2cc(NC(=O)CCC(F)(F)F)ccc2O[C@@H]1CN(C)C(=O)Nc1ccc(C(F)(F)F)cc1 | inactive
7 | Cc1noc(C)c1NC(=O)Nc1ccc2c(c1)C(=O)N([C@H](C)CO)C[C@@H](C)[C@H](CN(C)C(=O)Nc1ccc(C(F)(F)F)cc1)O2 | inactive
8 | CC(C)c1cc(=O)n2nc(N)nc2[nH]1 | inactive
9 | C[C@@H]1CCCCO[C@@H](CN(C)CC2CCCCC2)[C@H](C)CN([C@@H](C)CO)C(=O)c2cc(NS(=O)(=O)c3cccs3)ccc2O1 | inactive
10 | CS(=O)(=O)N1CCC2(CC1)OCCO2 | inactive
11 | C[C@@H]1CCCCO[C@@H](CN(C)Cc2ccccc2)[C@@H](C)CN([C@@H](C)CO)C(=O)c2cc(NS(=O)(=O)c3ccc(F)cc3)ccc2O1 | inactive
12 | CCC1OC(=O)CC(O)C(C)C(OC2OC(C)C(OC3CC(C)(O)C(O)C(C)O3)C(N(C)C)C2O)C(CC=O)CC(C)C(=O)C=CC(C)=CC1COC1OC(C)C(O)C(OC)C1OC.O=C(O)C(O)C(O)C(=O)O (configuration not stated) | active
13 | C[C@H](O)C#Cc1cnc2c(c1)C(=O)N([C@H](C)CO)C[C@@H](C)[C@@H](CN(C)Cc1cncnc1)O2 | inactive
14 | Cc1ccc(S(=O)(=O)Nc2ccc3c(c2)C(=O)N([C@@H](C)CO)C[C@@H](C)[C@@H](CN(C)C(=O)Nc2ccc(F)cc2)OCCCC[C@H](C)O3)cc1 | inactive
15 | CC1(C)C(C(=O)O)N2C(=O)CC2S1(=O)=O (configuration not stated) | inactive
16 | C[C@@H](O)c1cccc(C(F)(F)F)c1 | inactive

Row | SMILES | growth inhibition call
17 | FC(F)(F)c1ccc(CSc2c[nH]c3ccccc23)cc1 | active
18 | CCOc1ccc2ccccc2c1C(=O)NC1C(=O)N2C1SC(C)(C)C2C(=O)[O-].[Na+] (configuration not stated) | active
19 | C[C@@H]1CN([C@H](C)CO)C(=O)c2cccc(NS(=O)(=O)c3cn(C)cn3)c2O[C@H]1CN(C)C(=O)NC1CCCCC1 | inactive
20 | CN(C)CC(=O)N[C@H]1CC[C@H](CCNC(=O)C2CCC2)O[C@@H]1CO | inactive
21 | C[C@H]1CN([C@@H](C)CO)C(=O)c2cccc(NC(=O)Nc3ccc(C(F)(F)F)cc3)c2O[C@H]1CN(C)C(=O)Nc1ccccc1 | active
22 | C[C@@H]1CN([C@@H](C)CO)C(=O)Cc2cc(NC(=O)C3CC3)ccc2O[C@@H]1CN(C)C(=O)Nc1ccc2c(c1)OCO2 | inactive
23 | Cc1c2oc3c(C)ccc(C(=O)N[C@@H]4C(=O)N[C@@H](C(C)C)C(=O)N5CCC[C@H]5C(=O)N(C)CC(=O)N(C)[C@@H](C(C)C)C(=O)O[C@@H]4C)c3nc-2c(C(=O)N[C@@H]2C(=O)N[C@@H](C(C)C)C(=O)N3CCC[C@H]3C(=O)N(C)CC(=O)N(C)[C@@H](C(C)C)C(=O)O[C@@H]2C)c(N)c1=O | active
24 | Cc1noc(C)c1NC(=O)N(C)C[C@@H]1Oc2c(NC(=O)c3ccncc3)cccc2C(=O)N([C@@H](C)CO)C[C@H]1C | inactive
25 | C[C@H]1CCCCO[C@H](CN(C)CC2CCCCC2)[C@@H](C)CN([C@@H](C)CO)C(=O)c2cc(NC(=O)C3CCCCC3)ccc2O1 | inactive
26 | Cc1cccnc1[C@@H](NC(=O)C1CCN(CCOc2ccc(Cl)cc2Cl)CC1)c1ccc(F)cc1 | active
27 | C[C@@H]1CN([C@H](C)CN(C)C)C(=O)c2cc(NC(=O)Cc3cn(C)c4ccccc34)ccc2O[C@H]1CN(C)S(=O)(=O)c1ccc(Cl)cc1 | inactive
28 | CCOC(=O)CCC(=O)O[C@H]1[C@H](O[C@@H]2[C@@H](C)[C@H](O[C@H]3C[C@@](C)(OC)[C@@H](O)[C@H](C)O3)[C@@H](C)C(=O)O[C@H](CC)[C@@](C)(O)[C@H](O)[C@@H](C)C(=O)[C@H](C)C[C@@]2(C)O)O[C@H](C)C[C@@H]1N(C)C | active
29 | C[C@@H]1CN([C@H](C)CO)C(=O)c2cccc(NC(=O)c3nc4ccccc4s3)c2O[C@@H]1CN(C)Cc1ccc(Cl)c(Cl)c1 | inactive
30 | C[C@@H]1CCCCO[C@@H](CN(C)C(=O)Nc2cccc3ccccc23)[C@H](C)CN([C@H](C)CO)C(=O)c2cc(NS(=O)(=O)c3ccccc3)ccc2O1 | inactive
31 | CO/N=C(\C(=O)N[C@@H]1C(=O)N2C(C(=O)O)=C(C[N+]3(C)CCCC3)CS[C@H]12)c1csc(N)n1 | active
32 | CCO[C@@H]1OC(C(=O)N2CCOCC2)=C[C@H](c2ccccc2)[C@H]1CCCOC(=O)NCCCCCC(=O)NO | inactive
